Screens (PubChem BioAssay)
This excerpt belongs to a sample that is enriched for hits.
Pf Dd2 inh: blocks in vitro growth of P. falciparum Dd2; P. falciparum Dd2 growth, SYBR Green, 72 h; Potency, µM (highest dose often 28.9 µM), most hits filed as inhibitors; actives 4.3% (n = 120,000); AID 1347417; active = well fitted inhibition curve with a large enough effect; also: nearly all actives have a fitted effect of over 65% in size
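Infected erythrocytes (Dd2, 0.3% parasitemia, 2.5% hematocrit final) are added to compound in RPMI-1640/Albumax II medium, grown 72 h at 37C in low oxygen, then lysed with saponin/Triton-X containing SYBR Green and read by fluorescence.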
Of the large screens only hits and unclear results are named; the others gave an inactive call.

Cc1ccc(-c2cc3c(=O)n(CCNC(=O)c4cccc(Cl)c4)ccn3n2)cc1C	none
O=C(NC1CCN(C(=O)N2CC3CC(C2)[C@H]2CCCC(=O)N2C3)CC1)c1ccc2ccccc2n1 (stereo partly specified)	none
COc1ccc(OC2CCN(C(=O)C3CC3)CC2)c(C(=O)NCCCN2CCOCC2)c1	none
CCOC(=O)c1oc2ccc(S(=O)(=O)n3nc(-c4cc(OCC)c(OCC)c(OCC)c4)cc3N)cc2c1C	Pf Dd2 inh 10µM
Cc1ccccc1CN1C[C@@H]2C(=O)N(CCc3ccccc3)C(=O)[C@@H]2C1	none
CCN1CCN(CCCNC(=O)c2cnn(-c3ccccc3)c2C2CCN(C(=O)OC(C)(C)C)CC2)CC1	none
Cn1ccnc1CN1C(=O)CO[C@H](c2ccc(N)cc2)[C@H]1CO	none
O=S(=O)(c1ccc(F)cc1)N1CCC(OC2CCN(Cc3ccccc3)CC2)CC1	none
Cc1[nH]cnc1CN1CCN(C2CCCC2)CC(C(=O)O)C1 (stereo unspecified)	none
O=C1CC(c2ccccc2)N(C(=O)CNC(=O)C2CC2)CCCCCCN1 (stereo unspecified)	none
Cn1ccnc1-c1ccc(N2CCC(C(O)Cc3ccccc3)CC2)nn1 (stereo unspecified)	none
CCCNC(=O)Cc1csc2nc(C)c(-c3cc(C)n(-c4cccc(C)c4C)n3)c(=O)n12	none
O=C1c2c(nc(COc3ccc(F)cc3)n2Cc2ccccc2)NCCN1Cc1ccccc1	none
COCCNC(=O)CCC(=O)NNc1nc2ccccc2c2nc(C)nn12	none
COc1ccc(Cn2c(C(=O)O)c(CNCc3ccc(SC)cc3)c3ccc(OC)cc32)cc1	Pf Dd2 inh 7.94µM
O=C(c1ccsc1)N1CCC(Oc2cccnc2)C1 (stereo unspecified)	none
Cc1c(-c2ccc(Cl)cc2)c(=O)oc2c(CN3CCOCC3)c(O)ccc12	Pf Dd2 inh 5.6µM
Cc1ccc(NC(=O)c2c(C)nc3sc(C(=O)Nc4ccc(F)cc4)c(N)c3c2-c2ccc(C)o2)c(C)c1	Pf Dd2 inh 3.5µM
CCN1CCN(CCCNC(=O)c2cc3c(s2)-c2c(C)cccc2OC3)CC1	none
CCc1ccc(CSc2nc(-c3ccccc3OC)nc3c2Cc2c(CO)cnc(C)c2O3)cc1	Pf Dd2 inh 3.2µM
CN(Cc1ccccc1)C(=O)c1ccc(CSc2nc3cccnc3n2Cc2ccccc2)cc1	Pf Dd2 inh 10µM
CCc1ccc(N2CCn3c2nc2c3c(=O)n(CCCc3ccccc3)c(=O)n2C)cc1	none
Cc1cc(C)cc(C(=O)NC2CCN(c3cc(-c4ccccc4)[nH]n3)C2)c1 (stereo unspecified)	none
O=C(CC1COCCN1)N(Cc1cccnc1)Cc1cccnc1 (stereo unspecified)	none
Cn1ccnc1C(=O)N1CCCn2ccnc2C1c1ccccc1 (stereo unspecified)	none
NC(=O)CNC(=O)c1cc2c(s1)CCN(C(=O)c1ccc(Cl)cc1)C2	none
N#Cc1ccc(C(=O)NC2CCN(c3cc(-c4ccc(Cl)cc4)[nH]n3)CC2)cc1	none
COCCNC(=O)CCC[C@@H]1[C@H]2CCCN3CCC[C@@H](CN1C(=O)c1ccccc1)[C@@H]23	none
O=C(C1CCOCC1)N1CCC(c2noc(-c3ccncc3)n2)C1 (stereo unspecified)	none
Cc1noc(-c2ccccc2OCC(=O)Nc2cccc([N+](=O)[O-])c2)n1	none
COc1cccc(CNC(=O)[C@@H]2C[C@@H](O)CN2C2CCN(C(=O)c3ccco3)CC2)c1	none
COc1ccc(CN2CC(OCc3cccnc3)CN(C(=O)c3csc(C)n3)CC2=O)cc1 (stereo unspecified)	none
Cc1cccc(-n2c(-c3ccco3)nc3c(cnn3-c3ccccc3C)c2=O)c1	none
Cc1nc(N2CCC(NC(=O)c3cccs3)CC2)cc(C(F)(F)F)n1	Pf Dd2 inh 5µM
CC1=C[C@@H](CNC(=O)C2CCCCC2)[C@H](C(C)C)C[C@H]1Cc1nc2c(C)cccc2[nH]1	none
CCCCNc1nc(Oc2ccc(=O)[nH]n2)nc(N(C)C)n1	none
O=C1CC2(CCN(Cc3ccsc3)CC2)Oc2ccccc2N1	none
COc1ccccc1/C=C/CN1CCCC(CCC(=O)Nc2ccccc2F)C1 (stereo unspecified)	Pf Dd2 inh 8.9µM
COc1ccc(OC2CN([S+](=O)([O-])c3cccc(OC)c3)C2)cc1	none
O=C(CCc1ccccc1)N1CCC[C@H]1c1nc(-c2ccccc2)no1	none
O=C(NCc1ccccc1)c1cn(C2CN(C(=O)C3CCOC3)C2)nn1 (stereo unspecified)	none
COC1CCN(C(=O)c2cnc3c(c2)N(C(=O)CCc2ccccc2)CCC3)CC1	none
CCCn1c(C)cnc1CC1CCN(C(=O)C2(c3ccc(OC)cc3)CC2)C1 (stereo unspecified)	Pf Dd2 inh 5µM
Cc1ccc(CC(=O)NCc2nnc3cc(-c4nc(C(C)C)no4)ccn23)cc1	none
O=C(CCc1nc(-c2cccs2)no1)Nc1ccc([N+](=O)[O-])cc1	Pf Dd2 inh 11.2µM
COc1cccc(CN2CCc3c(cc(C(=O)NCc4ccccn4)n3C)C2)c1	Pf Dd2 inh 0.89µM
COCCN1CC(C(=O)NCCOc2ccccc2)CCC1=O (stereo unspecified)	none
Cc1nc2ccn(Cc3ccccc3)c(=O)c2cc1C(=O)N1CCN(c2ccccc2F)CC1	none
COc1cccc(NC(=O)c2sc3nc(C)c(C(=O)Nc4ccc(C)cc4C)c(-c4ccc(Br)cc4)c3c2N)c1	Pf Dd2 inh 8.9µM
CCOC(=O)c1ccc(NC(=O)c2cc3sccc3n2Cc2ccc(Cl)cc2)cc1	none
O=C1CCC2(CCCN(c3ncccc3F)C2)CN1Cc1ccncc1 (stereo unspecified)	none
CN(Cc1cccc2ccccc12)C1CCCc2ccccc21 (stereo unspecified)	Pf Dd2 inh 11µM
CCOCCCNC(=O)C1CCN(C(=O)c2cc3sccc3n2C)CC1	none
COc1ccc(-c2cc(C(=O)NCc3c(C)cc(C)[nH]c3=O)c3c(c2)N(C(C)C)CCO3)cc1OC	none
Cc1c(Cl)cccc1NC(=O)N1CC(C(=O)N(C)C)C2(CCOCC2)C1 (stereo unspecified)	none
CN1CCC(N2C[C@@H]3C[C@H](C2)c2c(NC(=O)NC4CCCCC4)ccc(=O)n2C3)CC1	none
Cn1c(N2CCC3(CC2)OCCCC3O)nc2c1c(=O)[nH]c(=O)n2C (stereo unspecified)	none
COc1cccc(N2C(=O)NC(=NC3CCCCC3)C23CCN(Cc2cccnc2)C3)c1 (stereo unspecified)	none
O=c1c(C2CCCCC2)ccc2n1C[C@H]1C[C@@H]2CN(S(=O)(=O)c2ccccc2)C1	none
CCC(=O)N1CCC2(CC1)NCCc1c2[nH]c2ccc(OC)cc12	none
CCOC(=O)c1c(C)oc2nc(C)nc(NCC3CCN(Cc4cccc(C)c4)CC3)c12	none
COc1ccc(CN2CCC3(C2)C(=O)N(C)c2ccccc23)cc1 (stereo unspecified)	none
C[C@@H](NCC1CCCC1)c1onc(-c2ccc(F)cc2)c1C(=O)O	none
CN1c2cc(C(=O)NCc3cccc(Cl)c3)ccc2C(=O)N2CCCC21 (stereo unspecified)	none
Cc1ccc(NC(=O)CSc2nc3ccc(NC(=O)c4ccco4)cc3s2)c(C)c1	none
CN(C)C(=O)c1ccc(S(=O)(=O)NCc2ccc(Cl)cc2)s1	none
Cn1nccc1C(=O)N1CC2CC(C1)[C@H]1CCCC(=O)N1C2 (stereo partly specified)	none
O=S(=O)(NC[C@H]1O[C@@H](CO)[C@@H](O)[C@H]1N1CCN(c2ccccn2)CC1)c1ccccc1	none
COc1ccc(CC(=O)N2CCc3cc(OC)c(OC)cc3C2COc2cc(C)cc(C)c2)cc1OC (stereo unspecified)	Pf Dd2 inh 3.98µM
COCC(=O)NCC1c2cc(OC)c(OC)cc2CCN1C(=O)Nc1cccc(F)c1 (stereo unspecified)	none
COc1cccc(-n2c(/C=C/c3cccc(C)c3)nc3ccccc3c2=O)c1	none
